# ± gives the standard deviation.
# Experiments:
# Conditions in all cases: modulator concentration 10 µM
# [1] = system: RAW-Dual (murine macrophage reporter line); assay: NF-kB reporter (SEAP) activity fold change vs agonist alone; higher = enhanced NF-kB activity
# How it was run: (§1)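 RAW-Dual murine macrophage reporter cells were plated at 50 000 per well in 384-well plates, pin-transferred compound to 10 μM final, and pre-incubated for 1 hour at 37 °C before a PRR agonist was added and the cells incubated overnight. NF-κB activity was read from supernatant SEAP with QUANTI-Blue at 620 nm absorbance, and IRF activity from Lucia luciferase with QUANTI-Luc by luminescence. Each signal was expressed as fold change by dividing by the mean agonist-only control on the same plate. Two replicate plates were averaged, with errors obtained by propagation.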
# [2] = system: RAW-Dual (murine macrophage reporter line); assay: IRF reporter (Lucia luciferase) activity fold change vs agonist alone; higher = enhanced IRF activity
# How it was run: as §1
# [3] = system: RAW-Dual (murine macrophage reporter line); assay: viability score (confluency relative to resting cells, overnight) (fraction); higher = more viable, active = viable (0.7 or more)
# How it was run: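 Confluency was the readout: RAW-Dual macrophages were imaged with IncuCyte after an overnight exposure to compound at 10 μM final. IncuCyte software produced two masks over all imaged wells. The viability score expresses confluency against resting cells, and both masks had to exceed 70% of resting cells for a compound to meet the cutoff.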
# [4] = agonist: CpG ODN 1826 0.5 ug/mL
SMILES,"NF-kB reporter [1, 4]",NF-kB reporter ([1]; agonist: LPS 0.1 ug/mL),NF-kB reporter ([1]; agonist: MPLA […]),IRF reporter ([2]; agonist: 3'3'-cGAMP 10 ug/mL),IRF reporter ([2]; agonist: LPS 0.1 ug/mL),IRF reporter ([2]; agonist: MPLA […]),viability score [3]
Cc1ccc(C=CC(=O)O)cc1S(=O)(=O)NCCO,1.04 ± 0.2,0.884 ± 0.075,1.05 ± 0.095,0.988 ± 0.077,1.16 ± 0.2,0.979 ± 0.32,0.984 (active)
Br.Fc1ccc(-c2csc(Nc3ccc4c(c3)OCO4)n2)cc1,0.871 ± 0.076,0.946 ± 0.066,1.02 ± 0.038,0.315 ± 0.022,1.03 ± 0.076,1.29 ± 0.12,0.999 (active)
COc1ccc(OS(=O)(=O)c2ccc3cc(OC)ccc3c2)cc1,0.982 ± 0.088,1.14 ± 0.089,1.06 ± 0.068,1 ± 0.035,1.43 ± 0.1,1.03 ± 0.15,1 (active)
COc1cc(C(=O)NCCCCc2ccccc2)cc(OC)c1OC,1.09 ± 0.095,1.04 ± 0.068,0.994 ± 0.034,0.906 ± 0.14,0.993 ± 0.068,0.983 ± 0.14,0.995 (active)
Cc1ccccc1N=Nc1ccc(NC(=O)c2ccnn2C)c(C)c1,1.12 ± 0.21,1.06 ± 0.086,0.946 ± 0.077,0.98 ± 0.039,1.21 ± 0.15,1.25 ± 0.21,1.01 (active)
CC(C)(Oc1ccc(CCNC(=O)c2ccc(-c3ccc(Cl)cc3)o2)cc1)C(=O)O,1.09 ± 0.087,1.03 ± 0.078,0.976 ± 0.062,0.942 ± 0.067,1.39 ± 0.22,1.08 ± 0.1,1.01 (active)
COC(=O)C1=C(C)N(C)C(C)=C(C(=O)OC)C1c1cccc(C(F)(F)F)c1,0.884 ± 0.069,1.07 ± 0.093,0.955 ± 0.082,0.995 ± 0.035,1.32 ± 0.22,0.976 ± 0.073,1.01 (active)
CC(C)n1cnc(S(=O)(=O)N2CCC(S(=O)(=O)c3nccn3C)CC2)c1,0.36 ± 0.028,0.842 ± 0.067,0.663 ± 0.048,0.935 ± 0.026,1.34 ± 0.14,1.14 ± 0.084,0.878 (active)
CCOC(=O)C1=C(C)NC(C)=C(C(=O)OC)C1c1ccc(C)cc1 (stereo unspecified),0.782 ± 0.069,0.743 ± 0.062,1.2 ± 0.046,0.815 ± 0.13,0.914 ± 0.039,1.34 ± 0.087,0.935 (active)
Cc1ccc(S(=O)(=O)Nc2c3ccccc3c(O)c3c4c(oc23)CC(C)(C)CC4=O)cc1,0.938 ± 0.075,1.04 ± 0.067,0.935 ± 0.058,0.842 ± 0.05,1.29 ± 0.14,1.02 ± 0.16,1.01 (active)
Cc1cc(C)n(CCC(=O)N2CCc3nc4ccc(F)cn4c(=O)c3C2)n1,1.02 ± 0.051,0.938 ± 0.098,1.01 ± 0.1,1.03 ± 0.06,1.27 ± 0.079,1.21 ± 0.12,1 (active)
Cc1cc(OC2CCN(C(=O)c3csc(C)n3)CC2)nc(C)n1,1.01 ± 0.051,1.11 ± 0.095,0.923 ± 0.068,0.954 ± 0.088,1.23 ± 0.12,1.15 ± 0.23,1.01 (active)
FC(F)(F)c1ccnc(NC2CCN(c3ncnc4c3CCCC4)CC2)n1,0.884 ± 0.083,1.35 ± 0.11,1.86 ± 0.081,1.21 ± 0.069,1.65 ± 0.16,1.59 ± 0.18,0.318 (inactive)
